Results taken from PubChem BioAssay (Tox21).
Results filed as inconclusive are left out. Entries that show only a call come without a potency. Values without a mark were called inactive. Activity calls are given as the source filed them. The call rests on the fitted dose curve.

Target: 5-hydroxytryptamine receptor 2A (Homo sapiens) (UniProt P28223)
Assay: 5-hydroxytryptamine receptor 2A (HTR2A) small molecule agonists, cell-based qHTS assay (AID 1963587); further: nearly all actives have a fitted effect of over 30% in size
Conditions: HTR2A-CHO cells, calcium flux fluorescence, agonist mode; series mostly up to 76.8 µM
Text: National Center for Advancing Translational Sciences [NCATS]
Division of Preclinical Innovation [DPI]
U.S. Environmental Protection Agency [EPA]
National Institutes of Environmental Health Sciences [NIEHS]
National Toxicology Program [NTP]
U.S. Food and Drug Administration [FDA]
The HTR2A receptor is a subtype of the 5-HT2 receptor that belongs to the serotonin receptor family and is a G protein-coupled receptor (GPCR). The HTR2A-CHO cell line stably expressing human 5-hydroxytryptamine receptor 2A (HTR2A) can be used for screening agonists of interactions between 5-HT2 and its ligands. The HTR2A-CHO calcium flux assay is a homogeneous fluorescence-based assay for detecting the intracellular calcium level using FDSS kinetic plate reader system.
HTR2A-CHO cells were dispensed at 2000 cells/3uL/well in 1536-well black-clear bottom plates using a Multidrop Dispenser. After the assay plates were incubated at a 37 C/5% CO2 incubator for 18 h, 3 uL of Dye Loading Buffer was transferred to the assay plate by a Flying Reagent Dispenser. The assay plates were incubated at 37 C for 1h. For agonist mode, 23 nL of compounds dissolved in DMSO, positive controls or DMSO only was transferred to the assay plate by a pin tool. The fluorescence intensity in the plates was measured using FDSS 7000EX kinetic plate reader for 2 min at 1 sec intervals.
Potency means the concentration at half of the fitted maximal effect.

5-hydroxytryptamine receptor 2A (Homo sapiens), sequence (P28223 whole entry, looked up): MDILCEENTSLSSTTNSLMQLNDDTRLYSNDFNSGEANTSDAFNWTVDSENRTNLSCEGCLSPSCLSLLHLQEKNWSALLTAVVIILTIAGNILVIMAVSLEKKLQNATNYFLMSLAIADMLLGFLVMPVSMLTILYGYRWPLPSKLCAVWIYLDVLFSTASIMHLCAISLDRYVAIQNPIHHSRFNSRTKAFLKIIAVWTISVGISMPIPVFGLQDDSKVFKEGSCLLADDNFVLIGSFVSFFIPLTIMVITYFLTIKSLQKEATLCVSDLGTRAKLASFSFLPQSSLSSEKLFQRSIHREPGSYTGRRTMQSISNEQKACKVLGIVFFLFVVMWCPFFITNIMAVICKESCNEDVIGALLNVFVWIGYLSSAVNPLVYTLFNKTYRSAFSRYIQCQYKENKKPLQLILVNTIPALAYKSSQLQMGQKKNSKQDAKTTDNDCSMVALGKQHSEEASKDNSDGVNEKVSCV

SMILES | Potency | activation
Nc1ccc(N=Nc2ccc(N)cc2)cc1 | inactive | –
C/C=C/C=N/NC(=O)c1ccncc1 | inactive | –
CN1CCC(=C2c3ccccc3CCc3cccnc32)CC1 | inactive | –
CC1=CC(=C(c2ccc(N)cc2)c2ccc(N)cc2)C=CC1=N | – | 2.32% [at 7.02 µM]
CN(C)[C@@H]1C(=O)C(C(N)=O)=C(O)[C@@]2(O)C(=O)C3=C(O)c4c(O)ccc(Cl)c4[C@@H](O)[C@H]3C[C@@H]12 | inactive | –
COC(=O)[C@@H](N)Cc1ccc(O)c(O)c1 | inactive | –
CC(O)CN (stereo not given) | inactive | –
Nc1ccc(C(=O)Nc2ccccc2N)cc1 | inactive | –
C=C(C)C(=O)OCCOCCOCCOCCOC(=O)C(=C)C | inactive | –
COCCOc1cc2cc(C(=O)NC3CCN(C(C)C)CC3)n(CC(=O)Nc3ccc(Cl)cn3)c2cn1 | inactive | –
CN(C)c1ccc(C2(c3ccc(N(C)C)cc3)OC(=O)c3cc(N(C)C)ccc32)cc1 | inactive | –
Cc1c(C(=O)O)c(O)cc2c1C(=O)c1c(O)c([C@@H]3O[C@H](CO)[C@@H](O)[C@H](O)[C@H]3O)c(O)c(O)c1C2=O | inactive | –
CC/C=C\CCCCCCCCCCOC(C)=O | inactive | –
CC(C)(C)c1ccc(-c2ccc(C(C)(C)C)cc2)cc1 | inactive | –
CCCCNc1cc(C(=O)O)cc(S(N)(=O)=O)c1Oc1ccccc1 | inactive | –
CC(CCc1ccc2c(c1)OCO2)NN (stereo not given) | inactive | –
CC(C)(N)C#N | inactive | –
CC(C)c1ccc2ncccc2c1 | inactive | –
CCCCCC(C)OC(=O)COc1ccc(Cl)c2cccnc12 (stereo not given) | inactive | –
CCOc1ccc(NC(C)=O)cc1N | inactive | –

SMILES | Potency | activation
N#Cc1ccccc1O | inactive | –
CC(=O)Nc1cccc(N)c1 | inactive | –
CCC(Cl)CCC(Cl)C(Cl)CC(Cl)C(Cl)C(Cl)CCl (stereo not given) | inactive | –
CCCCCCOC(=O)NC(=N)c1ccc(NCc2nc3cc(C(=O)N(CCC(=O)OCC)c4ccccn4)ccc3n2C)cc1 | inactive | –
NC(=O)Cn1c(=O)cc(CCN2CCN(c3nccc4sccc34)CC2)c2ccc(F)cc21 | inactive | –
O=C(N/N=C/c1ccc([N+](=O)[O-])o1)c1ccc(O)cc1 | inactive | –
CN(C)CC[C@@H](c1ccc(Br)cc1)c1ccccn1 | inactive | –
CNCCCC1c2ccccc2C=Cc2ccccc21 | inactive | –
c1ccc(OCc2ccc(CCCN3CCOCC3)cc2)cc1 | inactive | –
CCOC(=O)CC(O)(CC(=O)OCC)C(=O)OCC | inactive | –
Cc1c(Cl)c(=O)oc2cc(O)ccc12 | inactive | –
CCN(CC)CCNC(=O)COc1ccc(OC)cc1 | inactive | –
CCCC/C=C/CCCCO | inactive | –
O=C1c2ccccc2C(=O)N1CCc1noc(-c2ccc(CN3CCCCCC3)s2)n1 | inactive | –
C[C@@H]1C[C@H]2[C@@H]3CCC4=CC(=O)C=C[C@]4(C)[C@@]3(F)[C@@H](O)C[C@]2(C)[C@@]1(O)C(=O)COC(=O)c1ccncc1 | inactive | –
Cc1c(Cl)cccc1Cl | inactive | –
CC/C=C1/OC(=O)c2ccccc21 | inactive | –
O=C(OCC(O)CO)c1ccccc1Nc1ccnc2cc(Cl)ccc12 (stereo not given) | inactive | –
O=C1OC2(c3ccc(O)cc3Oc3cc(O)ccc32)c2ccc(N=C=S)cc21 | 17.7 µM (active) | –
O=C(c1ccccc1)c1cc(Cl)ccc1O | inactive | –
